Screens (PubChem)
Compounds with a hit are over-represented: about 3.8% of the library has one in this group of screens.
CBFb RUNX1 block: inhibitors of human CBF-beta and RUNX1 interaction. AlphaScreen CBFb-His/RUNX1-biotin binding, biochemical. Potency, µM (titrated, usually from 59.8 µM), most hits filed as inhibitors. 230,000 tested, under 10 active. AID 1477
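CBFb-His/RUNX1-biotin, 30 nM each, preincubated 20 min RT; compound 15 min RT; Ni + streptavidin beads 50 ng each, 90 min RT; AlphaScreen read.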
KCNH2 WT inh: blocks the wildtype human KCNH2 potassium channel | Q12809 | U2OS, BacMam KCNH2, thallium flux FluxOr; hits give low values | activity change, % at 1.84 µM | 0.37% of 340,000 active | AID 720551;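 active = maximum activity change below -70%; inconclusive = maximum activity change between -70% and -50%; inactive = maximum activity change above -50%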
Target sequence (Q12809 whole entry, looked up): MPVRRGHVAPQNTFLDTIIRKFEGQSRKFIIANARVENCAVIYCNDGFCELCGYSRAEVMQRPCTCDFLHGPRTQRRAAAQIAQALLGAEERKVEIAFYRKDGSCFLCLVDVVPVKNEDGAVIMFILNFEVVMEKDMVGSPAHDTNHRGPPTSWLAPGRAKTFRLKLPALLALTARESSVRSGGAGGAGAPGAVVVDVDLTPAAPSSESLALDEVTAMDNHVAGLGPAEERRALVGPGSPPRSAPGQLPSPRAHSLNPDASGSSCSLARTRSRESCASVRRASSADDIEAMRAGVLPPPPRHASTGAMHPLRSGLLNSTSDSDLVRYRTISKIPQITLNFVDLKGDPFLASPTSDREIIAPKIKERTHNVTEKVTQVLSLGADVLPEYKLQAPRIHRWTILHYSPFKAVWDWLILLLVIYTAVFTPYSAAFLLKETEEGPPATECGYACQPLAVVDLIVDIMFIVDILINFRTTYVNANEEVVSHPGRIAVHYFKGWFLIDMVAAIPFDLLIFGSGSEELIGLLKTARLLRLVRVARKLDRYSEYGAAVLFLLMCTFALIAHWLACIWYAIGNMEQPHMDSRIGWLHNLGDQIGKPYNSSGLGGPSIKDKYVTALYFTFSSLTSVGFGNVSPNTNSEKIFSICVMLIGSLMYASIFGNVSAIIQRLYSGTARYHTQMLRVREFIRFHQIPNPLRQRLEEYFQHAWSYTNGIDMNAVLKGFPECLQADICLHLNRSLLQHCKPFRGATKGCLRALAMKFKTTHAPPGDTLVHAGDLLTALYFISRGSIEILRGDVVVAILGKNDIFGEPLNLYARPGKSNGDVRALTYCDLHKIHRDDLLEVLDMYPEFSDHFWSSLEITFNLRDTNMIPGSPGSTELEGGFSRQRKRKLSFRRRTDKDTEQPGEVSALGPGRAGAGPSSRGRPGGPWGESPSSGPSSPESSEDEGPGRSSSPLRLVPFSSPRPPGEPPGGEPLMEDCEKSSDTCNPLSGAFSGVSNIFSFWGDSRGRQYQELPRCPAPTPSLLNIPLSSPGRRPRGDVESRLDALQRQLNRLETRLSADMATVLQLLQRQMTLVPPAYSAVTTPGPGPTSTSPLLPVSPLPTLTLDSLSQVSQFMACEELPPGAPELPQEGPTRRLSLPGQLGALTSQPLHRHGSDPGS
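U2OS cells transduced with wild-type KCNH2 virus are loaded with FluxOr dye for 45 min, and thallium flux is measured in kinetic reads before and after stimulation buffer. Rate constants are normalized to DMSO controls.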
MBNL1-CUG inh: MBNL1-poly(CUG) RNA binding inhibition | Potency, µM (titrated, usually from 57.5 µM), hits mostly inhibitors | TR-FRET MBNL1-His/biotin-(CUG)12 binding, 665/545 ratio | 0.036% of 280,000 active | Q9NR56; active = well fitted inhibition curve with a large enough effect in the signal ratio, with a control signal flat, not every such curve was filed as active; inconclusive = small, poorly fitted or top-dose-only effect, or effect the other way, or a change in a side signal; inactive = no such curve, though single readings can be large or run the other way; the % refers to the signal ratio
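Compound titration spanned 92 nM–58 uM against the MBNL1-His/biotin-(CUG)12 complex. After 60 min at room temperature with 5 nM streptavidin-XL665 and 0.055 ng/ul terbium anti-His, ratiometric 665/545 nm emission (Ex 340 nm) normalized to controls.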
PLK1 PBD inh: PLK1 (human) polo-box domain binding inhibition | Plk1 PBD binding of FITC phosphopeptide, fluorescence polarization | P53350 | Potency, µM, usual class: inhibitors | 2.8% of 360,000 active | AID 720504; also: series mostly up to about 57 µM; nearly all actives have a fitted effect of over 65% in size
KCNH2 3.1 inh: KCNH2 3.1 (human) potassium channel inhibition. U2OS KCNH2 3.1, thallium flux FluxOr; hits give low values. activity change, % (tested at about 1.8 µM). 0.95% of 340,000 active. AID 720553;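 active = maximum activity change below -70%; inconclusive = maximum activity change from -70% to -50%; inactive = maximum activity change above -50%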;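 also: thallium influx rate constant from kinetic fluorescence after stimulation buffer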
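Thallium flux via FluxOr fluorescence (Red40 quencher, 45 min loading) in U2OS cells virally expressing the KCNH2 3.1 isoform (1.77 x 10^8 /mL virus, overnight at 37 C). Rate constants from 2-min kinetic reads post-stimulation, normalised to positive and negative controls.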
VDR inh: blocks the human vitamin D receptor; P11473; VDR-SRC2-3 peptide fluorescence polarization, 2 h; Potency, µM, hits mostly inhibitors; 0.93% of 400,000 active; AID 504847
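Fluorescence polarization assay measuring small-molecule disruption of VDR binding to the coregulator peptide SRC2-3. Compounds were pin-transferred (23 nl) into the reagent mix and incubated 2 h at room temperature before reading.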
Large screens that a line does not name were inactive. Unless noted, calls follow the shape of the dose curve; as a rule, active = well fitted curve in the direction sought with a large enough effect; inconclusive = small, poorly fitted or top-dose-only effect, or another doubt; inactive = no such curve, though single readings can be large; an effect the other way counts as inactive or inconclusive.

CC(=O)Nc1ccc(SCc2ncc(-c3ccccc3)o2)cc1	PLK1 PBD inh 13µM (no result: CBFb RUNX1 block)
CCc1ccc(CNC(=O)c2cnc3sc(N4CCCCC4)nn3c2=O)cc1	none (no result: CBFb RUNX1 block, KCNH2 WT inh, MBNL1-CUG inh, PLK1 PBD inh, KCNH2 3.1 inh)
O=C(NCCc1ccccc1)C1CCN(Cc2cc3ccccc3n2Cc2ccccc2)CC1	none (no result: CBFb RUNX1 block, KCNH2 WT inh, MBNL1-CUG inh, PLK1 PBD inh, KCNH2 3.1 inh)
CCOc1ncccc1C(=O)Nc1cc(S(=O)(=O)N(CC)CC)ccc1N1CCOCC1	PLK1 PBD inh 17µM, VDR inh 79µM (no result: CBFb RUNX1 block, MBNL1-CUG inh)
CC(OC(=O)c1ccccc1O)C(=O)Nc1ccc(Cl)cn1 (stereo unspecified)	PLK1 PBD inh 19µM, VDR inh inconclusive
COCCOC(=O)/C(C#N)=C/c1cn(Cc2ccccc2)nc1-c1cccnc1	MBNL1-CUG inh inconclusive, PLK1 PBD inh 26.7µM, VDR inh inconclusive
COC(=O)Nc1nnc(-c2ccncc2)s1	PLK1 PBD inh 26.7µM
CCN(CC)S(=O)(=O)c1ccc(Cl)nc1	none
CCc1ccc(NC(=O)C(=O)NNC(=O)c2ccc(OC)cc2)cc1	none (no result: CBFb RUNX1 block)
COc1cc(CNCCNC(=O)c2nonc2N)ccc1OCc1ccc(Cl)nc1	PLK1 PBD inh 30µM
Cc1ccnc(NC(c2ccccn2)c2c(C)[nH]c3ccccc23)c1 (stereo unspecified)	PLK1 PBD inh 12µM, VDR inh inconclusive
COc1ccc(C(=O)N(Cc2cc(OC)c(OC)c(OC)c2)C2CCS(=O)(=O)C2)cc1Cl (stereo unspecified)	none (no result: CBFb RUNX1 block, KCNH2 WT inh, MBNL1-CUG inh, PLK1 PBD inh, KCNH2 3.1 inh)
Cc1c(C(=O)N2CCOCC2)c(S(=O)(=O)Nc2ccc(C(C)C)cc2)c(C)n1C	PLK1 PBD inh 26.7µM, VDR inh inconclusive (no result: CBFb RUNX1 block)
CCn1c2ccccc2c2cc(NC(=O)COC(=O)c3cccc(S(=O)(=O)NC)c3)ccc21	none
Cc1nc2ccccc2c(=O)n1/N=C/c1ccc(O)c(O)c1O	PLK1 PBD inh 10.6µM (no result: CBFb RUNX1 block)
Cc1ccc(N2CCN(S(=O)(=O)c3ccc(Cl)c4ccccc34)CC2)c(C)c1	none (no result: CBFb RUNX1 block, KCNH2 WT inh, MBNL1-CUG inh, PLK1 PBD inh, KCNH2 3.1 inh)
CC(C)Cc1nn2c(=O)cc(COC(=O)c3cccc(NS(C)(=O)=O)c3)nc2s1	none (no result: CBFb RUNX1 block, KCNH2 WT inh, MBNL1-CUG inh, PLK1 PBD inh, KCNH2 3.1 inh)
CCCCCC/C=C\CCCCCCCc1cccc(O)c1C(=O)O	VDR inh inconclusive (no result: KCNH2 WT inh, MBNL1-CUG inh, PLK1 PBD inh, KCNH2 3.1 inh)
COc1ccccc1C(=O)n1nc(-c2ccco2)nc1SC	PLK1 PBD inh 10.6µM
COc1ccc(S(=O)(=O)Nc2cccc(S(=O)(=O)N3CCCCC3)c2)cc1	none (no result: CBFb RUNX1 block, MBNL1-CUG inh)
COc1cc2c(cc1NC(=O)c1ccccc1-c1ccccc1C(=O)O)-c1ccccc1C2	PLK1 PBD inh 42.3µM (no result: CBFb RUNX1 block, MBNL1-CUG inh, VDR inh)
CCOc1nc(C#N)nc(N(c2ccccc2)c2ccccc2)n1	none (no result: CBFb RUNX1 block, KCNH2 WT inh, MBNL1-CUG inh, PLK1 PBD inh, KCNH2 3.1 inh)
O=C(C(c1ccccc1)N1CCOCC1)N1CCOCC1 (stereo unspecified)	none
CCCNC(=O)C1CCN(c2cc(C)nc3c(-c4ccc(OC)c(OC)c4)c(C)nn23)CC1	none (no result: CBFb RUNX1 block, KCNH2 WT inh, MBNL1-CUG inh, PLK1 PBD inh, KCNH2 3.1 inh)
CC1OC(CC(=O)O)CC2=C1C(=O)c1c(O)cccc1C2=O (stereo unspecified)	PLK1 PBD inh 2.38µM, VDR inh 10µM (no result: CBFb RUNX1 block, MBNL1-CUG inh)
CC(=O)c1c(C)[nH]c(C(=O)N2CCN(C(=O)c3ccco3)CC2)c1C	KCNH2 3.1 inh -211
CCS(=O)(=O)n1nc(-c2ccco2)nc1SC	PLK1 PBD inh 9.47µM, VDR inh inconclusive
COc1ccc(Cl)cc1NC(=O)Cc1coc2c(C)c(C)ccc12	none (no result: CBFb RUNX1 block, KCNH2 WT inh, MBNL1-CUG inh, PLK1 PBD inh, KCNH2 3.1 inh)
CCNc1nc(NCC)n2c(SCC(=O)Nc3ccc(Br)cc3F)nnc2n1	PLK1 PBD inh 13.4µM, VDR inh 70.8µM (no result: CBFb RUNX1 block, MBNL1-CUG inh)
CC(=O)Nc1ccc(SCc2c(C)noc2C)cc1	PLK1 PBD inh 21µM (no result: CBFb RUNX1 block)
O=C(Cn1ccc(=O)[nH]c1=O)NCCO	none
NC(=O)CC(NC(=O)c1ccccc1)c1ccc(N2CCN(c3ccccn3)CC2)c([N+](=O)[O-])c1 (stereo unspecified)	MBNL1-CUG inh inconclusive, KCNH2 3.1 inh -130, VDR inh inconclusive (no result: CBFb RUNX1 block)
CCN(CC)CCCNC(=O)C(C)Sc1nc(-c2ccccc2)cc(C(F)(F)F)n1 (stereo unspecified)	none
NC(=O)Nc1ccc(C(=O)OCC(=O)Nc2cccc(S(=O)(=O)NC3=NCCCCC3)c2)cc1	none
